# D1 PAM: Potentiators of Human D1 Dopamine Receptor: qHTS; HEK293 TREx D1 cells, calcium flux, dopamine EC20 potentiation; potentiation, % at 10 µM; 0.036% of 360,000 active; in the data active = potentiation above about 30%; note: 0% is about no effect
# Target sequence (P21728 whole entry, looked up): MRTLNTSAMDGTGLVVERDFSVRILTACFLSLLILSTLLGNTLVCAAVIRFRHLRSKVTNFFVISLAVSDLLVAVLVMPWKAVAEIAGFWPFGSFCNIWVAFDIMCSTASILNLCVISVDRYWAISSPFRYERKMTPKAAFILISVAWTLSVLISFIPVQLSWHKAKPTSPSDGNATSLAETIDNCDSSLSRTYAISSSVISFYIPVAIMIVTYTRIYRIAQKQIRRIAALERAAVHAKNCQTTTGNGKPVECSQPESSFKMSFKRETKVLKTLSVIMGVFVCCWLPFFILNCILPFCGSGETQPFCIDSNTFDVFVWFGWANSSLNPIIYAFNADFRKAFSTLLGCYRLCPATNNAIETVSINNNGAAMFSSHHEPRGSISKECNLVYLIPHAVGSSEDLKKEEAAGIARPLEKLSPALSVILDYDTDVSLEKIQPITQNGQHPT
# Epigenetic reg: Quantitative High-Throughput Screen for Regulators of Epigenetic Control; AID 1865, 2009; 0.2% of 280,000 active; murine LDR cells, GFP reporter derepression, 30 h; Potency, µM (series often up to 53.9 µM), inactives show at the highest dose GFP activation, usual class: activators; active = well fitted activation curve with a large enough effect; note: potency is the fitted concentration of half-maximal effect; % of control where 0% means no effect; nearly all actives have a fitted effect of over 60% in size
#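 GFP-positive cell count by laser-scanning cytometry (objects 20–120 um) after 30 h, 37 C compound exposure of murine LDR cells; reporter is CMV-GFP integrated at a silenced locus, inducible by HDAC or DNMT inhibitors.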
# TRHR agonist: qHTS for Small Molecule Agonists and Allosteric Enhancers of Human TRH Receptor: Primary Screen for Agonists; TRHR cells, calcium flux fluo-8, FDSS agonist mode; activation, % at 2 µM; 0.18% of 360,000 active; AID 493084, 2011; note: 0% is about no effect
#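 Agonist-mode FDSS calcium read (Ex 480/Em 530, 1 s cycles) in 1536-well TRHR cells with fluo-8 dye, after 10-cycle baseline and 23 nL compound addition; TRH at EC20 (10 nM final) added afterwards for the enhancer phase.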
# D1 antagonist: Antagonist of Human D 1 Dopamine Receptor: qHTS. activity change, negative = inhibition, % at 10 µM. D(1A) dopamine receptor (Homo sapiens), P21728. 3.2% of 360,000 active. HEK293 TREx D1 cells, calcium flux, dopamine EC80; active compounds read low; in the data active = activity change below about -30%; note: % is set by controls: 0 for no effect and ±100 for the full control effect
#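 Allosteric or orthosteric antagonism assessed as attenuation of the calcium response to EC80 dopamine, added 180 s after compound, in induced HEK293 Trex D1 cells loaded with no-wash calcium dye.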
# D1 agonist: Allosteric Agonists of the Human D1 Dopamine Receptor: qHTS. D(1A) dopamine receptor (Homo sapiens), P21728. HEK293 T-REx D1 cells, calcium flux, agonist mode. activation, % at 2 µM. 1% of 360,000 active. AID 504660, 2011; note: 0% is about no effect
#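 Inducible HEK293 T-REx D1 cells, force-coupled to calcium signalling, were plated at 4000 cells/well with tetracycline and held overnight at 30 C. After no-wash calcium dye loading, compound-evoked calcium rise over 180 s flagged agonists.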
# TRHR PAM: qHTS for Small Molecule Agonists and Allosteric Enhancers of Human TRH Receptor: Primary Screen for Enhancers; enhancement, % at 2 µM; AID 493056, 2011; Thyrotropin-releasing hormone receptor (Homo sapiens), P34981; 0.66% of 360,000 active; TRHR cells, fluo-8 calcium fluorescence, EC20 TRH enhancement; in the data active = enhancement above about 30%; note: 0% is about no effect
#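 Enhancer read-out: after compound pinning and an initial kinetic agonist-mode read, an EC20 of TRH (10 nM final) was injected and fluo-8 calcium signal (Ex 480/Em 530) followed at 1 s/cycle for 100 cycles in TRHR-expressing cells.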
# * marks the source's active call; other numbers are inactive results; . = no result given; [ ] = remark or other dose. Hits are enriched below; roughly 4.6% of the tested compounds scored in any of these assays. Cut-off read from the data, not from the text of the source, unless noted: active = activation above about 30%; inactive = the rest.
SMILES,D1 PAM,Epigenetic reg,TRHR agonist,D1 antagonist,D1 agonist,TRHR PAM
CN1CCc2nc3sc(C(=O)Nc4c(F)cccc4F)c(N)c3cc2C1,-5,0%,0,5,0,23
COc1cc(CCCN2C(=O)C(=O)NC[C@@H]2C(C)O)cc(OC)c1OC (some centres undefined),-3,1%,0,-37*,6,0
Nc1ccnc2c1ncn2[C@@H]1O[C@H](CO)[C@@H](O)[C@H]1O,.,0%,.,.,.,.
O=C1CC(NNC(=O)c2ccccc2)C(=O)N1 (centres undefined),-5,-1%,0,-40*,2,-5
COc1ccc(-c2nnc3sc(CN4C(=O)c5ccccc5C4=O)nn23)cc1,2,-2%,0,-5,4,36*
Cc1ccc(Cn2c(=O)n(CCc3ccccc3)c(=O)c3sc4ccccc4c32)cc1,-2,1%,2,-5,2,-7
O=C(CS(=O)(=O)c1c[nH]c2ccccc12)N1CCCc2ccccc21,-3,-1%,0,-50*,-2,0
Cn1cc(/C=N/NC(=O)c2cc3cc(Br)ccc3o2)c2ccccc21,1,4%,0,-1,1,3
COc1cccc(C2/C(=C(\O)c3ccc4c(c3)OCCO4)C(=O)C(=O)N2Cc2cccnc2)c1 (centres undefined),-3,.,0,-9,1,8
Cc1ccc(C(C)C)c(OCCNS(C)(=O)=O)c1,-5,-1%,-1,-5,3,-2
COc1cc(/C=N\NC(=O)c2ccc(-c3ccccc3)cc2)cc(OC)c1O,-3,.,-1,-31*,0,-3
CC1CCN(CCCNC(=O)C2CCC(CNS(=O)(=O)c3cccc4nsnc34)CC2)CC1 (centres undefined),3,.,0,-5,0,9
Nc1nnnn1/N=C/c1cc(Cl)cc(Cl)c1O,2,.,25,-4,126*,3
CC(=O)Nc1ccc(S(=O)(=O)N(C)Cc2ccccc2)cc1,-13,-1%,0,3,10,1
CCn1nc(-c2ccccc2)c(-c2ccccc2)c(C(=O)Nc2nc(C)c(C(=O)N(C)C)s2)c1=O,2,-4%,1,-4,3,0
CCc1cc2c(NCC3CCCO3)ncnc2s1 (centres undefined),-6,-2%,0,-3,5,-3
CC(C)c1ccc(OCC(=O)Nc2ccncc2)cc1,0,.,-2,-34*,18,-6
Cc1oc2cc(O)ccc2c(=O)c1Oc1ccc2ccccc2c1,-1,0%,0,-37*,5,-5
COc1ccc(S(=O)(=O)N2CCC(C(=O)NCc3cccnc3)CC2)cc1OC,22,.,-1,-52*,2,-1
CC(C)c1onc(C(=O)NCc2ccccn2)c1[N+](=O)[O-],0,3%,0,-6,0,31*
COc1ccc2[nH]c(=O)c(CN(CCCN3CCOCC3)C(=O)NCc3ccccc3)cc2c1,-1,-1%,0,-37*,1,-1
CCCCCSc1nnc2c(n1)[nH]c1c(C)cccc12,1,1%,-1,-30*,5,-6
Cc1ccc(S(=O)(=O)c2[nH]c(-c3ccccc3)nc2SCC(N)=O)cc1,0,2%,0,6,0,4
Cc1cc(NC(=O)CCCSc2nc(-c3ccco3)cc(C(F)(F)F)n2)no1,1,-2%,0,-15,0,3
Cc1nn(C)cc1NC(=O)Cn1nc(C(F)(F)F)cc1C1CC1,-7,-1%,0,-67*,-1,-1
SMILES,D1 PAM,Epigenetic reg,TRHR agonist,D1 antagonist,D1 agonist,TRHR PAM
C=CCn1cc(C(=O)N2CCN(C)CC2)c(=O)c2cc(S(=O)(=O)N3CCCC3)ccc21,.,-2%,0,-2,3,-3
c1ccc(CCNCCOc2ccccc2)cc1,-11,.,0,-53*,1,16
O=C(COc1ccc(Cl)cc1)Nc1ccc(C(=O)OCc2cc(=O)n3ccsc3n2)cc1,-1,0%,0,-12,3,18
CC(C)Cn1c(CN2C(=O)c3ccccc3C2=O)nc2ccccc2c1=O,-2,-1%,0,-2,1,30*
CC(C)CC(C(=O)NC(=O)NCc1ccccc1)N1C(=O)c2ccccc2C1=O (centres undefined),-9,0%,0,-79*,2,-1
O=C(Cn1cc(C(F)(F)F)ccc1=O)NC1CCCC1,-2,.,0,-44*,2,-5
CCCNC(=O)Cn1nc(-c2ccc(C)c(C)c2)c2cnc3ccc(F)cc3c21,-5,0%,-1,-8,4,3
CCOc1ccc(S(=O)(=O)N(C(=O)c2ccncc2)c2ccc3oc(C)c(C(=O)OC)c3c2)cc1,-2,4%,0,-46*,2,-6
Cc1cc(Cl)ccc1NC(=O)CCn1nc(C)c2c(C)n(-c3ccccc3)nc2c1=O,1,0%,0,15,0,2
C=CC[n+]1c(-c2ccc(OC)cc2)csc1NNC(=O)Nc1ccccc1,2,1%,2,-18,3,6
Cc1ccc(CN(Cc2ccccc2)C(=S)NCC(=O)NCc2cccnc2)o1,-3,0%,0,-48*,0,1
COc1ccc(/C=C/C(=O)NC(=S)NCC2CCCO2)cc1 (centres undefined),-18,1%,1,-48*,5,-6
CCCCC(=O)N1C/C=C\C(c2ccc(OC)cc2)N(Cc2ccc(F)cc2)C(=O)[C@H]1Cc1ccccc1 (some centres undefined),-5,-2%,0,14,11,-3
Cc1nc2cc(-c3cccc(F)c3)nn2c(C)c1CCC(=O)N1CCN(c2ccc(F)cc2)CC1,-4,-1%,0,9,-1,4
O=C(CC(=O)N/N=C/c1c(F)cccc1Cl)NCc1ccccc1,-4,-1%,1,-81*,0,-3
Cn1c(=O)[nH]c(=O)c2c1nc(CN1CCN(c3cccc(Cl)c3)CC1)n2CCCc1ccccc1,-8,0%,-1,-31*,2,-15
OCC1=CC[N+]2(Cc3ccccc3)CCC(O)[C@@H]12 (some centres undefined),.,-1%,.,.,.,.
C/C(=N\NC(=O)c1ccco1)c1ccc(NC(=O)c2ccccc2)cc1,-7,-1%,0,-33*,4,1
